# L3MBTL1 block – L3MBTL1 (human) inhibition. AlphaScreen L3MBTL1–H3K9me1 peptide binding. Potency, µM (top dose mostly 57.1 µM), hits mostly inhibitors. 230,000 compounds, 0.66% hits. AID 485360; further: nearly all actives have a fitted effect of over 60% in size
# Target sequence (Q9Y468 whole entry, looked up): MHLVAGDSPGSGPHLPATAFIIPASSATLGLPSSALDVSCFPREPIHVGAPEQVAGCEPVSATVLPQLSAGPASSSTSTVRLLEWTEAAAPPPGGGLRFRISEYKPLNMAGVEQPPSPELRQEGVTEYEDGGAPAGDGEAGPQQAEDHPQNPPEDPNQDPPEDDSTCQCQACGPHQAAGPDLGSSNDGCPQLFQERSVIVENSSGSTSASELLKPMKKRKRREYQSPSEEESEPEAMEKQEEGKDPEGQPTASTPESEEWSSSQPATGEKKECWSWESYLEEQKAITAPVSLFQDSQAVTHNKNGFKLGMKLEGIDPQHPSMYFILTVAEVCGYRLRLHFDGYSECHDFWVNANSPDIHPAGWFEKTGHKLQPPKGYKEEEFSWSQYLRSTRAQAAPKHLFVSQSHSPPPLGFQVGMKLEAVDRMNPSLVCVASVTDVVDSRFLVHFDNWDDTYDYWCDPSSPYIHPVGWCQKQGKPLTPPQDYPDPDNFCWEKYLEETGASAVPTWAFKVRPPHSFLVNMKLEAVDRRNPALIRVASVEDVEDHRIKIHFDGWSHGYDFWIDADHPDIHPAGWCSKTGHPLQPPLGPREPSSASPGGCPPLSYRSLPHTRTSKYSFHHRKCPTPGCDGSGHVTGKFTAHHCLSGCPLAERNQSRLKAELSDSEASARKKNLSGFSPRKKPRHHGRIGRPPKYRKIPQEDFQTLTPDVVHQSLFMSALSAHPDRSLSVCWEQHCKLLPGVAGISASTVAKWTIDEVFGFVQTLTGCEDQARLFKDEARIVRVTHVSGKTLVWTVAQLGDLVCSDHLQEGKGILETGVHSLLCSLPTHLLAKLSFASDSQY
#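 Displacement of a biotinylated histone H3(1-15) peptide monomethylated at Lys9 (75 nM) from L3MBTL1 (50 nM) was measured by AlphaScreen after a 30 min room-temperature compound incubation; cefsulodin titration served as intraplate control.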
# JMJD2A Tudor inh – blocks the human JMJD2A Tudor domain. Potency, µM (top dose mostly 114 µM), usual class: inhibitors. AlphaScreen JMJD2A-Tudor / H3K4me3 peptide binding. 390,000 compounds, 4.4% hits. O75164; further: nearly all actives have a fitted effect of over 50% in size
# G9a block – G9a (human) methyltransferase inhibition | Q96KQ7 | G9a H3K9 monomethylation, AlphaScreen, 2 h | Potency, µM (doses to about 102 µM), hits mostly inhibitors | 350,000 compounds, 8.8% hits | AID 504332; further: nearly all actives have a fitted effect of over 75% in size
#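 Methyltransferase reactions run at room temperature for 2 h (20 nM enzyme, 500 nM biotin-H3K9 peptide, 20 uM SAM) after a 15 min compound preincubation; product detected by AlphaScreen beads and anti-H3K9me1 antibody.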
# Sfp inh – inhibitors of Bacillus subtilis Sfp phosphopantetheinyl transferase; Biochemical Sfp PPTase activity, qHTS; Potency, µM, most hits filed as inhibitors; 310,000 compounds, 3.5% hits; Q9F4F7;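 further: the enzyme is Sfp with the accession as filed and its product quenches rhodamine fluorescence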
#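 Buffer: 50 mM Hepes-Na pH 7.6, 10 mM MgCl2, 0.01% Nonidet P-40, 0.01% BSA. Enzyme 15 nM, pre-exposed to compound 15 min; substrates then added and fluorescence change tracked over 30 min.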
# HP1b binding inh – blocks HP1-beta chromodomain binding to methylated histone tails. Potency, µM (series often up to 114 µM), most hits filed as inhibitors. AID 540317. AlphaScreen HP1-beta / biotin-H3K9me3 peptide binding. P83916. 390,000 compounds, 0.56% hits; further: nearly all actives have a fitted effect of over 70% in size
#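 AlphaScreen: HP1-beta (50 nM) preformed 30 min with biotin-H3(1-18)K9me3 peptide (50 nM) in PBS pH 7.4, 0.01% Tween-20. Compound added for 30 min at RT, then streptavidin donor/nickel chelate acceptor beads (10 ug/mL) for 30 min.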
# BAZ2B block – inhibitors of human BAZ2B bromodomain; 360,000 compounds, 4.4% hits; AlphaScreen BAZ2B-H3K14Ac peptide displacement; AID 504333; Potency, µM (series often up to 114 µM), usual class: inhibitors; Q9UIF8; further: nearly all actives have a fitted effect of over 60% in size
#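 BAZ2B 50 nM plus b-H3(5-23)K14Ac 50 nM, PBS pH 7.4/0.01% Tween-20, 30 min RT; compound added (max 110 uM), 30 min RT; streptavidin donor/Ni-chelate acceptor beads 10 ug/mL final, 20 min dark; AlphaScreen read.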
# Hits are given with their value; . = inactive; ? = inconclusive; / = not tested or not shown; ! = not confirmed by another sample; [ ] = remark or other dose. Shown are actives, neighbours in structure and some others; about 12% of the full set was active somewhere. The call rests on the fitted dose curve; in most records, active means well fitted curve in the direction sought with a large enough effect; inconclusive means small, poorly fitted or top-dose-only effect, or another doubt; inactive means no such curve, though single readings can be large; an effect the other way counts as inactive or inconclusive.
SMILES,L3MBTL1 block,JMJD2A Tudor inh,G9a block,Sfp inh,HP1b binding inh,BAZ2B block
COC1(NC(=O)c2ccccc2)C(C)=CC(=O)C=C1C,/,.,45µM,.,?,.
CCCOc1cc(N(CC)CC)ccc1/C=C(/C#N)c1nc2ccc(C)cc2[nH]1,.,.,20µM,?,.,?
Cn1cccc1/C=N/N1CCN(Cc2ccc(Cl)cc2)CC1,.,50µM,40µM,?,40µM,32µM
O=[N+]([O-])c1cc2c(c(CSc3nnc(Nc4ccccc4)s3)c1)OCOC2,/,.,3.5µM,.,.,.
COc1cccc(/C=N/NC(=O)c2ccc(-n3cnnn3)cc2)c1,.,.,.,/,.,.
CCCn1c(=O)c2ccccc2n2c(SCCOc3ccc(C)cc3)nnc12,.,28µM,?,?,.,.
Oc1ccc(-c2n[nH]c(=S)n2-c2ccc3c(c2)OCCO3)c(O)c1,.,10µM,1.8µM,?,.,.
Cc1cccc(S(=O)(=O)NNC(=O)c2sc(C)nc2C)c1,.,10µM,?,.,.,.
CS(=O)(=O)N1CCN(c2ccc(NC(=O)c3ccc(-c4ccc(Cl)cc4)o3)cc2)CC1,/,.,.,.,.,.
CCOC(=O)c1c(C)[nH]c(C)c1S(=O)(=O)NCC(=O)Nc1cccc(Cl)c1,/,.,.,/,.,.
Cn1c(=O)c2c(nc(SCC(=O)Nc3ccccc3F)n2Cc2ccccc2F)n(C)c1=O,/,.,?,/,.,.
Cc1cc(F)ccc1NC(=O)CCSc1nc(-c2ccco2)cc(C(F)(F)F)n1,/,.,.,/,.,.
Cc1ccc(C2C=C(c3ccc(Cl)cc3)Nc3nc(NC(=O)c4ccco4)nn32)cc1 (stereo unspecified),/,79µM,32µM,/,.,50µM
O=[N+]([O-])c1ccc2nc(-c3ccccc3)[nH]c2c1,.,.,.,.,.,.
O=C(CSc1nc2cc(Cl)ccc2s1)NC(=O)NCc1ccco1,?,?,.,89µM,.,.
c1ccc(-c2csc(Nc3cccnc3)n2)cc1,.,.,.,31.6µM,.,.
C#CCOCCOCCOCCNc1nc(N2CCN(C(=O)C([C@@H](C)CC)n3cc(C(N)COC(=O)C(F)(F)F)nn3)CC2)nc(N2CCN(C(=O)[C@H](CCC(=O)O)n3cc(C(N)CC(C)C)nn3)CC2)n1 (stereo partly specified),/,63.1µM,/,/,.,/
CCN1CCN(C(=O)/C=C/c2ccc(C)o2)CC1,.,.,10µM,40µM,.,.
CC(=O)c1ccc(-c2c(C3C4C=CCC(C)C4C(=O)N3Cc3ccccc3)ccc3ccccc23)cc1 (stereo unspecified),/,.,/,.,.,/
Cc1ccc(CNC(=O)CCC2CCCN(C(=O)CCC(F)(F)F)C2)o1 (stereo unspecified),.,.,50.1µM,?,.,.
CCOc1ccc(NC(=O)CN(C)C(=O)c2ccc3[nH]c4c(c3c2)CC(C)CC4)cc1OCC (stereo unspecified),.,?,35µM,/,?,?
COc1cccc(CNCc2ccc(OC)c3ccccc23)c1OC,/,3.16µM,.[2.33 µM],.,39.8µM,20µM
COc1ccc(OCc2nc(N)nc(Nc3ccc(C)cc3)n2)cc1,.,.,.,.,.,.
CNC(=S)Nc1ccc(C(N)=O)cc1,.,.,/,79µM,.,.
Cc1nnc(SCC2=C(C(=O)O)N3C(=O)C(NC(=O)Cn4ncc(Cl)c4C)C3SC2)s1 (stereo unspecified),/,?,28.2µM,28.2µM,.,?
SMILES,L3MBTL1 block,JMJD2A Tudor inh,G9a block,Sfp inh,HP1b binding inh,BAZ2B block
O=C(N/N=C/C1=C(N2CCOCC2)C(=C\c2ccccc2)/CC1)Nc1ccccc1,.,.,.,.,.,.
COc1ccc(NC2=Nc3cccc4cccc2c34)cc1,?,44.7µM,?,.,?,35.5µM
COc1ccc(CNC(=O)c2cnc(N3CCCC3)nc2C)cc1,/,.,.,/,.,.
CC(C)OCCCn1c(NN)nc2ccccc2c1=O,/,.,?,.,.,.
CC(C)CCNS(=O)(=O)c1ccc(N2CCCCS2(=O)=O)cc1,/,.,.,/,.,.
O=C(NCC1CCCO1)c1cc(-c2ccco2)nc2ccccc12 (stereo unspecified),?,.[11.4 µM],45µM,.,?,50µM
Cc1ccc(NC(=O)CN2C(=O)C3C4C=CC(C4)C3C2=O)cc1S(=O)(=O)N(C)C (stereo unspecified),.,.,.,.,.,.
CCOC(=O)/C(N=Nc1c(C)n(C)n(-c2ccccc2)c1=O)=C(\C)O,.,.,.,.,.,.
CCN1/C(=C/c2cccc[n+]2C)Sc2ccc(OC)cc21,/,17.8µM,50.1µM,.,.,.
CC(=O)N1c2c(cc(Br)cc2S(=O)(=O)Nc2ccc(OC(F)(F)F)cc2)CC1C (stereo unspecified),/,.,.,/,.,.
Oc1ccc(C(c2nnnn2C2CCCC2)N2CCc3ccccc3C2)cc1 (stereo unspecified),.,.[11.4 µM],4.5µM,50µM,.,56µM
NC(=O)C1CCN(C(=O)COc2ccc3c4c(c(=O)oc3c2)CCCC4)CC1,.,.,.,.,.,?
O=S(=O)(/N=C(/NS(=O)(=O)c1ccccc1)c1ccccc1)c1ccccc1,.,.,?,.,.,.
O=C1c2oc3ccc(F)cc3c(=O)c2C(c2cccc(O)c2)N1CCCN1CCOCC1 (stereo unspecified),.,.,.,.,.,.
Cc1ccc(C2=Nc3ccccc3NC(c3ccncc3)=N2)cc1,/,?,?,/,.,?
COc1cccc(-n2c(SCC(=O)Nc3ccc4c(c3)OCO4)nc3c([nH]c4ccccc43)c2=O)c1,/,.,.,/,.,.
COc1ccc(Cl)cc1Nc1nc(-c2sc(NC(=O)c3ccccc3)nc2C)cs1,.,/,35.5µM,.,/,56.2µM
Cc1cc2cc(CN(Cc3ccco3)S(=O)(=O)c3c(C)ccc4nsnc34)c(=O)[nH]c2cc1C,.,.,.,50µM,.,.
COc1cc(NC(=O)c2cnc(N)o2)cc(C(=O)Nc2cccc(C(F)(F)F)c2)c1,/,.,.,.,.,?
CCCCCC(=O)O[C@H](CC(=O)O)C[N+](C)(C)C,/,/,/,.,/,/
Oc1cccc2ccc(Nc3ccccn3)nc12,?,18µM,?,.,.,5µM
Cc1cccc(NC(=S)NNC(=O)c2cccc([N+](=O)[O-])c2)c1,.,.,20µM,.,.,?
COc1ccc(-c2nc3n(n2)C(c2ccccc2F)C(C(=O)Nc2cccnc2)=C(C)N3)cc1OC (stereo unspecified),/,.,.,/,.,.
COc1ccc(/C=C/C(=O)Oc2ccc(C)c(C)c2)cc1OC,/,.,.,8.91µM,.,/
CCOC(=O)N1CCN(C(=O)CN2C(=O)COc3ccc(C(C)(C)C)cc32)CC1,.,89µM,?,.,.,.
Cc1cc(OCC(=O)OCC(=O)N2c3ccccc3NC(=O)C2(C)C)ccc1Cl,?,?,.[12.7 µM],/,.,79µM

# Screening results deposited in PubChem by National Center for Advancing Translational Sciences (NCATS).
